Source: PubChem BioAssay (NCI)
Several values for one entry are separate records, joined by “and”; a condition that tells them apart may be missing. Equal values may be shown once. This is part of a sample that, as a whole, favours compounds with a hit. Of some 79,000 tested, about 15% had one in any assay. Some structures have more than one record in an assay (separate samples or runs), and their calls can disagree. Activity calls are given as the source filed them. Cut-off read from the data, not from the text of the source: active = growth inhibition above about 70%; inactive = the rest.

Assays:
[1] = NCI Yeast Anticancer Drug Screen. Data for the rad50 strain (AID 155);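 note: 0% = growth of vehicle-only cultures of the same strain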; conditions: S. cerevisiae rad50 strain growth inhibition, stronger effect = higher value
Outline: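 Readout: growth inhibition relative to vehicle-treated cultures. Compound exposure was carried out in a genetically defined yeast strain deficient in DNA damage repair.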

[2] = NCI Yeast Anticancer Drug Screen. Data for the mec2-1 strain (AID 157); conditions: S. cerevisiae mec2-1 strain, stronger effect = higher value
Outline: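 Using mec2-1 yeast: add compound, measure growth, express inhibition versus vehicle-treated cultures.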

[3] = NCI Yeast Anticancer Drug Screen. Data for the sgs1 mgt1 strain (AID 161);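 note: 0% = growth of cultures given vehicle only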; conditions: S. cerevisiae sgs1 mgt1 strain, stronger effect = higher value
Outline: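 Growth of a repair-deficient yeast mutant was monitored after compound treatment and expressed as inhibition relative to vehicle-treated cultures.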

[4] = NCI Yeast Anticancer Drug Screen. Data for the cln2 rad14 strain (AID 165);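 note: 0% = growth equal to vehicle treated cultures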; conditions: S. cerevisiae cln2 rad14 strain, stronger effect = higher value
Outline: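 Yeast strain cln2 rad14, bearing defects in cell cycle control and DNA repair, serves as the test system; values reflect growth inhibition compared with vehicle.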

[5] = NCI Yeast Anticancer Drug Screen. Data for the bub3 strain (AID 167); conditions: S. cerevisiae bub3 mutant strain, stronger effect = higher value
Outline: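 Readout: yeast growth inhibition, expressed relative to vehicle-only wells. The test organism is a mutant strain from a panel with lesions in DNA repair or checkpoint genes.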

[6] = NCI Yeast Anticancer Drug Screen. Data for the mlh1 rad18 strain (AID 175); conditions: S. cerevisiae mlh1 rad18 strain growth inhibition, stronger effect = higher value
Outline: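 Steps: expose repair-defective yeast to compound; measure growth; express inhibition against vehicle-treated controls.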

[7] = at 5.0 µM (retest, dose inferred, filed as 0.5)
[8] = at 50.0 µM (retest, dose inferred, filed as 5.0)

| SMILES | growth inhibition [1, 7] | growth inhibition [1, 8] | growth inhibition ([1]; at 50.0 µM) | growth inhibition [2, 7] | growth inhibition [2, 8] | growth inhibition ([2]; at 50.0 µM) | growth inhibition [3, 7] | growth inhibition [3, 8] | growth inhibition ([3]; at 50.0 µM) | growth inhibition [4, 7] | growth inhibition [4, 8] | growth inhibition ([4]; at 50.0 µM) | growth inhibition [5, 7] | growth inhibition [5, 8] | growth inhibition ([5]; at 50.0 µM) | growth inhibition [6, 7] | growth inhibition [6, 8] | growth inhibition ([6]; at 50.0 µM) |
| --- | --- | --- | --- | --- | --- | --- | --- | --- | --- | --- | --- | --- | --- | --- | --- | --- | --- | --- |
| C[CH2][Hg][Cl] | 99% (active) and 48% (inactive) | 99% (active) | 93.1% (active) | 100% (active) and 46% (inactive) | 100% (active) and 93% (active) | 95% (active) | 100% (active) | 100% (active) and 99% (active) | 94.5% (active) | 99% (active) and 86% (active) | 99% (active) | 93.3% (active) | 100% (active) | 99% (active) | 93.7% (active) | 99% (active) and 35% (inactive) | 99% (active) | 93.2% (active) |
| c1cc[c]([Pb]([c]2ccccc2)[c]2ccccc2)cc1.c1cc[c]([Pb]([c]2ccccc2)[c]2ccccc2)cc1 | 99% (active) | 98% (active) | 99% (active) | 100% (active) | 99% (active) | 99.5% (active) | 100% (active) | 99% (active) | 99.5% (active) | 99% (active) | 98% (active) | 99% (active) | 99% (active) | 97% (active) | 99.4% (active) | 100% (active) | 99% (active) | 99.2% (active) |
| N#Cc1ccccc1C(Cl)(Cl)Cl | 3% (inactive) | -6% (inactive) | -5.55% (inactive) | 6% (inactive) | 12% (inactive) | -21.9% (inactive) | -8% (inactive) | 3% (inactive) | -7.1% (inactive) | 38% (inactive) | 18% (inactive) | 27.1% (inactive) | 26% (inactive) | 13% (inactive) | 16.4% (inactive) | 9% (inactive) | 28% (inactive) | -0.3% (inactive) |
| O=C(N/N=C/c1cc(Cl)cc(Cl)c1[O-])c1ccccc1O.O=C(N/N=C/c1cc(Cl)cc(Cl)c1[O-])c1ccccc1O.[Zn+2] | 93% (active) | 63% (inactive) | 94.5% (active) | 97% (active) | 64% (inactive) | 91.8% (active) | 96% (active) | 72% (active) | 93% (active) | 92% (active) | 50% (inactive) | 91.8% (active) | 95% (active) | 62% (inactive) | 92.7% (active) | 95% (active) | 64% (inactive) | 95.1% (active) |
| CNCC(O)c1cn(C)c2ccccc12 (configuration not stated) | 4% (inactive) | 0% (inactive) | 45% (inactive) | 4% (inactive) | 3% (inactive) | 20.6% (inactive) | 3% (inactive) | 5% (inactive) | 25.1% (inactive) | 6% (inactive) | 2% (inactive) | 22.1% (inactive) | 4% (inactive) | 0% (inactive) | 48.9% (inactive) | 0% (inactive) | -2% (inactive) | 40.9% (inactive) |
| NC(=O)/C=C/C(=O)O (tested in a mixture with another compound) | 0% (inactive) | 1% (inactive) | -5.5% (inactive) | 2% (inactive) | -1% (inactive) | 66.5% (inactive) | 0% (inactive) | 3% (inactive) | 7.2% (inactive) | 1% (inactive) | 1% (inactive) | 23.1% (inactive) | -7% (inactive) | -4% (inactive) | 95.7% (active) | -1% (inactive) | 2% (inactive) | 17.5% (inactive) |
| Cc1ccc(C(Cc2ccc(N3C(N)=NC(N)=NC3(C)C)cc2)C(=O)Nc2ccc(S(=O)(=O)F)cc2)cc1 (configuration not stated) | 7% (inactive) | 99% (active) | 99.2% (active) | 45% (inactive) | 99% (active) | 99.6% (active) | 1% (inactive) | 99% (active) | 99.8% (active) | 7% (inactive) | 99% (active) | 98.8% (active) | -1% (inactive) | 99% (active) | 98.8% (active) | 4% (inactive) | 99% (active) | 99.5% (active) |
| O=C(Cl)c1ccccn1 | 6% (inactive) | 98% (active) | 99.5% (active) | 7% (inactive) | 99% (active) | 99.5% (active) | 7% (inactive) | 99% (active) | 77.8% (active) | 6% (inactive) | 99% (active) | 99.3% (active) | 4% (inactive) | 99% (active) | 99.3% (active) | 1% (inactive) | 99% (active) | 99.5% (active) |
| C=Cc1c2ccccc2cc2ccccc12 | 44% (inactive) | 82% (active) | 86.2% (active) | 42% (inactive) | 82% (active) | 75.2% (active) | 26% (inactive) | 31% (inactive) | 83.3% (active) | 44% (inactive) | 60% (inactive) | 77% (active) | 50% (inactive) | 36% (inactive) | 81.2% (active) | 34% (inactive) | 74% (active) | 75% (active) |
